Our source for the inhibition values is PubChem BioAssay AID1974 (The Scripps Research Institute Molecular Screening Center, 2009).

Each structure is given as a SMILES string. Several values for one entry are separate records, joined by “and”; a condition that tells them apart may be missing. Equal entries are not always repeated. About 3,200 (1.1%) of roughly 300,000 compounds were called active.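 The calls were made as follows: active = inhibition above the campaign mean inhibition plus 3 SD (cut at about 35% in these data); inactive = the rest.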 The entries come from a sample that favours actives as a whole.

The target in the experiment is Glutathione S-transferase omega-1 (Homo sapiens) (UniProt P78417). Put plainly: human GSTO1 enzyme inhibition – biochemical, fluorescence polarization, counter-screen for RBBP9 inhibitor project, primary screen (AID 1974).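 Also: 0% = GSTO1-1 with DMSO and 100% = wells lacking GSTO1-1 enzyme.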 The note with it: recombinant GSTO1, activity-based probe fluorescence polarization; at 5.96 µM; stronger effect = higher value. (In general: Polarisation of emitted light reports the rotation of a fluorescent probe.)
Glutathione S-transferase omega-1 (Homo sapiens), sequence (P78417 whole entry, looked up): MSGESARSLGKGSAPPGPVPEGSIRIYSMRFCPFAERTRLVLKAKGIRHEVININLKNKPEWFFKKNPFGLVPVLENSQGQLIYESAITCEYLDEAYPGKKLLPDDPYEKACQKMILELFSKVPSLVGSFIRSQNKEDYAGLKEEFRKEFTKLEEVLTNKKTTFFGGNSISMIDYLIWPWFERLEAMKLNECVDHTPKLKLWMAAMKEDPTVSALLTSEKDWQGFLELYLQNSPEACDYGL
In the case of `CCN(C(=O)COC(=O)c1sccc1C)c1c(N)n(Cc2ccccc2)c(=O)[nH]c1=O`, the inhibition was 13.2% (inactive).

For `COC(=O)c1ccc(CSc2nncn2N)cc1`, the inhibition is 61% (active).

On to `CC(=O)c1c(C)[nH]c(C(=O)N2CCN(S(=O)(=O)c3ccc(F)c(F)c3)CC2)c1C`, for which the inhibition is 16.8% (inactive).

For the compound `COc1ccc(N2CCN(S(=O)(=O)c3cc4c5c(c3)C(C)C(=O)N5CCC4)CC2)cc1` (stereo unspecified), the inhibition is 8.18% (inactive).

With `COC(=O)c1ccc(CSc2nnc(NC(C)C)s2)cc1`, the inhibition is -6.8% (inactive).

Turning to `O=C(N/N=C/c1c[nH]c2ccccc12)c1cc2ccccc2o1`, the inhibition was -5.04% (inactive).

With `CCC(C)N(C(=O)COC(=O)c1nc(Cl)ccc1Cl)C1CCS(=O)(=O)C1` (stereo unspecified), the inhibition is -3.44% (inactive).

Turning to `COC1(C2=NCCN2)COc2ccccc2O1` (stereo unspecified), the inhibition is 10.3% (inactive).

Take `O=c1cc(O)nc(SCc2ccccc2Cl)[nH]1`: the inhibition is -11.3% (inactive).

With `CC1(C)Cc2ccccc2-c2[nH]c(=S)[nH]c(=O)c21`, the inhibition was 3.5% (inactive).

As for `OCC[C@H]1C[C@@H](O)[C@H](O)[C@]2(OCCCc3ccccc32)O1`, the inhibition was -3.33% (inactive).

In the case of `Cc1ccc(/C=C2/SC(=S)N(CCC(=O)NCCCN3CCOCC3)C2=O)cc1`, the inhibition is 36.4% (active).

Regarding `O=C(NCCCN1CCCC1=O)c1ccc(S(=O)(=O)Nc2ccccc2)cc1`, the inhibition is 0.39% (inactive).

Consider `O=C(c1[nH]ncc1-c1ccc(Cl)cc1)C1CO1` (stereo unspecified), for which the inhibition was 69.7% (active).

In the case of `O=C1c2ccccc2C(=O)c2c1cccc2N1CCN(C/C=C/c2ccccc2)CC1`, the inhibition was 1.48% (inactive).

For the compound `CCOC(=O)C(C)N(c1ccccc1Cl)S(C)(=O)=O` (stereo unspecified), the inhibition was 2.86% (inactive).

Turning to `CN(C(=O)COC(=O)c1cc(-c2ccco2)nc2ccccc12)C1CCS(=O)(=O)C1` (stereo unspecified), the inhibition was 66.1% (active).

`CN1C(=O)CC(c2ccccc2)C1=O` (stereo unspecified): the inhibition is 7.68% (inactive).

Consider `CCOc1ccc(N2CC(C(=O)N/N=C/c3sccc3C)CC2=O)cc1` (stereo unspecified), for which the inhibition was 8.53% (inactive).

For the compound `O=C(CN1C(=O)NC2(CCCC2)C1=O)OCCOc1ccc(F)cc1`, the inhibition is 8.87% (inactive).

Consider `O=C(N/N=C/c1ccc(O)c(O)c1)C1c2ccccc2Oc2ccccc21`, for which the inhibition is 35.5% (active).

Turning to `CCC(C)(C)NC(=O)C1c2ccccc2Oc2ccccc21`, the inhibition was 3.61% (inactive).

For the compound `COc1ccccc1CCC(=O)OCC(=O)N1CCN(S(=O)(=O)c2ccc(C)cc2C)CC1`, the inhibition is 8.7% (inactive).

Consider `COc1ccc(NC(=O)CSc2ncnc3[nH]ncc23)cc1`, for which the inhibition is 36.4% (active).

Regarding `O=C(CNC(=O)c1cccnc1)N/N=C/c1cccnc1`, the inhibition is -0.23% (inactive).

On to `C/C(CCC(=O)OC[C@H]1O[C@H](C#Cc2ccccc2)C=C[C@@H]1Oc1ccc(C)cc1)=N\OC[C@@H](O)[C@H]1O[C@@H]2OC(C)(C)O[C@@H]2[C@H]1O`, for which the inhibition is 3.31% (inactive).

For the compound `CCOCCn1[nH]c2ccccc2c1=O`, the inhibition is 1.49% (inactive).

For the compound `Cc1ccc(C(=O)N/N=C/c2sc(=O)n(Cc3cccc(C(=O)O)c3)c2Cl)cc1`, the inhibition was 40.4% (active).

Consider `CCCCN(CCCC)CCC(O)c1cc2c(Cl)cc(Cl)cc2c2cc(C(F)(F)F)ccc12` (stereo unspecified), for which the inhibition was 7.04% (inactive).

On to `O=C(Oc1ccc(-c2nnco2)cc1)c1ccc(F)c(S(=O)(=O)N2CCOCC2)c1`, for which the inhibition is 3.94% (inactive).

For the compound `O=C(c1cc(C(=O)N2CCN(c3ccc(F)cc3)CC2)cc([N+](=O)[O-])c1)N1CCN(c2ccc(F)cc2)CC1`, the inhibition is 2.3% (inactive).

In the case of `O=C1Nc2c(Br)cc(Br)cc2C1(O)N1CCOCC1` (stereo unspecified), the inhibition is 71.2% (active).

In the case of `O=C1C(Cl)=C(N2CCOCC2)C(=O)N1c1ccccc1`, the inhibition was 3.26% (inactive).

On to `CCCCN(C(=O)CCNC(=O)NC12CC3CC(CC(C3)C1)C2)c1c(N)n(CCCC)c(=O)[nH]c1=O`, for which the inhibition is -0.02% (inactive).

For `Cc1cccc(C(=O)NCCCN(C)CCCNC(=O)c2cccc(C)c2)c1`, the inhibition was -1.1% (inactive).

For `O=c1cc(CCl)nc2scc(-c3ccccc3)n12`, the inhibition is 85.3% (active).

`Fc1cccc(Cl)c1CSc1ccc(-c2ccco2)nn1`: the inhibition is 3.45% (inactive).

`COc1ccc(NC(=O)CSc2nc3ccccc3c(=O)n2C)cc1`: the inhibition is -2.78% (inactive).

Turning to `O=C(Nc1cc(-c2ccccc2)nn1-c1ccccc1F)c1ccc([N+](=O)[O-])cc1`, the inhibition was -3.44% (inactive).

Take `NC(=O)C1CCN(C(=O)c2cn(-c3ccccc3)nc2-c2cccnc2)CC1`: the inhibition was 4.31% (inactive).

With `CC1(C)CC(=O)c2ccc(O)cc2O1`, the inhibition was 8.19% (inactive).

In the case of `O=C(Nc1cc(S(=O)(=O)N2CCOCC2)ccc1OCC(F)(F)F)c1ccc(N2CCCC2=O)cc1`, the inhibition is 6.19% (inactive).

Turning to `O=[N+]([O-])c1ccccc1NCc1ccc(Cl)cc1`, the inhibition is 1.08% (inactive).

With `CCCn1c(C)cc(-c2csc(NC(=O)CCc3nc4ccccc4c(=O)[nH]3)n2)c1C`, the inhibition was -4.01% (inactive).

As for `Cc1ccc(S(=O)(=O)Nc2nc3ccccc3nc2N2CCc3ccccc3C2)cc1`, the inhibition was 0.1% (inactive).

For the compound `O=C(NCCCc1ccccc1)C1CCC(=O)N(CCc2ccc(Cl)cc2)C1` (stereo unspecified), the inhibition is -1.06% (inactive).

`CC(C)(C)C(=O)OCc1nc(-c2ccc(O)c(O)c2)cs1`: the inhibition was 37.1% (active).

Turning to `Cc1c(-c2cccc(Cl)c2)nc2ccccc2c1C(=O)OCC(=O)N(C)C1CCS(=O)(=O)C1` (stereo unspecified), the inhibition is -6.81% (inactive).

On to `O=C(CSC(=S)N1CCOCC1)c1cc(Br)cc(Br)c1O`, for which the inhibition is -51.7% (inactive).

For `Cc1cc(N2CCN(S(=O)(=O)c3ccc(C)c(C)c3)CC2)c2ccccc2n1`, the inhibition was -2.63% (inactive).

In the case of `COc1ccc(NS(=O)(=O)c2ccc(O)c(C(=O)OCC(=O)NC3CCCCC3)c2)cc1`, the inhibition was -9.76% (inactive).

Take `COc1ccc(N(C(=O)c2cccnc2)S(=O)(=O)c2ccc3c(c2)n(C)c(=O)n3C)cc1`: the inhibition is 9.41% (inactive).

As for `CN(CC(=O)NNC(=O)CNC(=O)c1ccccc1Cl)S(=O)(=O)c1ccc(Cl)cc1`, the inhibition is 5.54% (inactive).

Regarding `CC(=O)c1ccc(-c2ccc(Cn3c(C)nc4cc(N)c(C)nc43)cc2)cc1`, the inhibition was 4.41% (inactive).

For the compound `Cc1ccc(NC(=O)CN(C)C(=O)Cn2nnc(-c3ccccc3)n2)cc1`, the inhibition is 1.43% (inactive).

With `CS(=O)(=O)c1ccc(C(=O)OCC(=O)NNC(=O)COc2ccc(Cl)cc2)cc1`, the inhibition was 1.2% (inactive).

`COc1cc(/C=N/NC(=O)c2cc(-c3ccccc3C)nc3ccccc23)cc(OC)c1O`: the inhibition is 3% (inactive).

For `CCCc1nc2ccccc2c(=O)n1NC(=O)c1c(O)c2ccccc2[nH]c1=O`, the inhibition is 5.47% (inactive).

For `Cc1ccc(S(=O)(=O)N(C)c2ccc(OCC(=O)OCC(=O)N(CC#N)c3ccccc3)cc2)cc1`, the inhibition was 2.81% (inactive).

On to `COc1ccc(-c2csc3ncnc(N4CCN(S(=O)(=O)c5cccc(F)c5)CC4)c23)cc1`, for which the inhibition was -26.4% (inactive).

For the compound `CC(=O)Nc1ccc(C(=O)Nc2cccc(S(=O)(=O)NC3=NCCC3)c2)cc1`, the inhibition is 0.43% (inactive).

With `O=C(c1cccnc1)N(c1cc2sc(=O)oc2c2ccccc12)S(=O)(=O)c1ccccc1`, the inhibition was 66.5% (active).

Consider `Cc1c(C)n2c(SCC(=O)NC3CCCC3)nnc2[nH]c1=O`, for which the inhibition is 3.72% (inactive).

Regarding `COc1c(O)cc2oc(-c3ccc(O)c(O)c3)cc(=O)c2c1O`, the inhibition was 37% (active).

For the compound `Cc1nn(Cc2ccccc2)c2c1C(c1ccccc1)C(C#N)=C(N)O2` (stereo unspecified), the inhibition was 6.98% (inactive).

As to `CCOC(=O)N1CCC(NC(=O)CCc2ccccc2)CC1`, the inhibition is -0.86% (inactive).

Take `CC1=CC(C)(C)Nc2ccc(OC(=O)C(Cc3ccccc3)N3C(=O)C4CCCCC4C3=O)cc21` (stereo unspecified): the inhibition was 18.1% (inactive).

Turning to `Clc1ccc(C2=CSC3=Nc4cccc5cccc(c45)N23)cc1`, the inhibition was 58.2% (active).

Consider `O=C(O)Cc1csc(-c2cccc(Oc3ccccc3)c2)n1`, for which the inhibition was 2.72% (inactive) and 8.12% (inactive).

Turning to `COc1ccc(NC(=O)CN(C)C(=O)c2cc(-c3ccc(C)o3)nc3ccccc23)cc1`, the inhibition was 5.17% (inactive).

For the compound `CCN(CCCNC(=O)CCn1c(=O)[nH]c2ccsc2c1=O)c1ccccc1`, the inhibition was 0.71% (inactive).

`Cc1ccccc1NCC(=O)N/N=C\c1ccc([N+](=O)[O-])s1`: the inhibition is 15.2% (inactive).

On to `O=C(NCc1ccccc1Cl)C(=O)NCC1CCCN1S(=O)(=O)c1cccs1` (stereo unspecified), for which the inhibition was 4.65% (inactive).

As for `CC(C)(C)c1cc(C(=O)N/N=C/c2ccc([N+](=O)[O-])s2)n[nH]1`, the inhibition was 37% (active).

Regarding `CN(C)C1=NC[C@H](Cc2ccccc2)N1CCc1ccc(F)cc1`, the inhibition is 0.73% (inactive).

In the case of `CC1(c2nnc(-c3ccncc3)o2)CC(c2cccnc2)=NO1` (stereo unspecified), the inhibition was 7.77% (inactive).

Take `O=C(CNC(=O)C1COc2ccccc2O1)N/N=C/c1cc(Br)c(O)c(Br)c1` (stereo unspecified): the inhibition is -6.29% (inactive).

For the compound `Cc1ccc(NS(=O)(=O)c2ccc(C(=O)NCCCN3CCOCC3)cc2)cc1`, the inhibition was 10.7% (inactive).

In the case of `COc1ccc(-c2csc(Nc3ccc(O)cc3)n2)cc1`, the inhibition is 44.8% (active).

For `CN(C)CCn1c2c(c(SCC(=O)Nc3ccccc3C(F)(F)F)nc1=O)CCCC2`, the inhibition is -0.08% (inactive).

Consider `NC(=O)NC(=O)C(OC(=O)CCNS(=O)(=O)c1ccccc1)c1ccccc1` (stereo unspecified), for which the inhibition is -0.72% (inactive).

As to `CSc1nc2ccccc2c(=O)n1Cc1ccc(F)cc1`, the inhibition is -7.17% (inactive).

For `COc1cc(CC(=O)N/N=C/c2ccccc2)c([N+](=O)[O-])cc1OC`, the inhibition was -0.51% (inactive).

In the case of `O=C(CN1CCC(NC(=O)Nc2ccccc2)CC1)Nc1cccc([N+](=O)[O-])c1`, the inhibition was 5.63% (inactive).

For `Oc1ccc(CNc2ccccc2O)cc1`, the inhibition is 41.7% (active).

For the compound `Cc1cccc(C)c1NC(=O)CNC(=O)c1c(C)nn(-c2ccccc2)c1C`, the inhibition was -1.44% (inactive).

By inhibition is commonly meant the change of the read-out against control, counted positive when it falls.
